Results published in the supplement of paper PMC10338343.
± gives the standard deviation.

Each sequence was assayed on MILI (PIWIL2) piRISC loaded with piRNA #1 (26 nt) (assay: pre-steady-state target cleavage rate (min^-1); guide: piRNA #1 5'p-UGAGGUAGUAGGUUGUAUAGUAUCCA; MIWI and MILI are mouse PIWI proteins and EfPiwi is from a freshwater sponge; tags in brackets are library labels; higher = faster piRNA-guided slicing of the target). Settings: auxiliary factor: 500 nM mouse GTSF1.
Protocol: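 Cleave-'n-Seq: a library of target RNAs (target site embedded in constant flanks, ACAGCATTCCGCGTTAGTGATATCCG... 5' flank; DNA-blocked outside the site) at 0.1 nM was incubated with 1 nM active mouse MILI or MIWI piRISC (synthetic 5'-monophosphorylated piRNA guide) with or without 500 nM mouse GTSF1 at 33 °C for 1 min to 16 h. Uncleaved targets were sequenced and normalised to non-target controls, and the pooled three trials were fitted to a burst-and-steady-state model to give the pre-steady-state cleavage rate (min^-1; k3 is constrained to at most 1e-4). Sequence is the target site only; target names encode pairing extent (gX:gY) and contiguous / 1-mismatch / 2-mismatch / bulge geometry. Fits with R² ≤ 0 are excluded.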

Row | Sequence | pre-steady-state target cleavage rate
1 | GGAGACCAUACAAUACAACCUACUACCUGA | 0.12 ± 0.019
2 | GGAGACGAUACUAUACUACCUACUACCACA | 0.209 ± 0.016
3 | GGAGUCGAAACUAUACAACCUACUACCUCA | 0.18 ± 0.019
4 | GGAGACCUAACUAUACAUCCUUCUACCUCA | 0.0117 ± 0.0069
5 | GGAGACCUAUGAUAUGUUCCUACUACCCCA | < 0.0001
6 | GGAGACCUUACUAUUCAUCCUACUACCUCA | 0.231 ± 0.018
7 | GGAGACGAUACUAUACAAGCUACAACCUCA | 0.211 ± 0.018
8 | GGAGACCUAUGUAUACAACCUACAUCCUCA | 0.00671 ± 0.0026
9 | GGAGACGAUACUAAUACAACCUACUACCUCA | 0.134 ± 0.01
10 | GGAGAGGAUAGCUAUACAACCUACUACCUCA | 0.035 ± 0.0046
11 | GGAGACCUAUGAAUACAAGCUACUUCCUCA | 0.0166 ± 0.0043
12 | GGAGACCAUACUAUACAUCCUUCUACCUCA | 0.042 ± 0.0097
13 | GGAGACCAUACUAUACAACCUACUACCUUA | 0.22 ± 0.024
14 | GGAGUGGAUACUAUACAACCUACUACACUCA | 0.128 ± 0.018
15 | GGAGACCAUACUAUACAUCCUACUUCCUCA | 0.176 ± 0.03
16 | GGAGACCUAUCAAUACAACCUACUACCACA | 0.0775 ± 0.019
17 | GGAGACCUAUCUUUACAACCUACUACCACA | 0.105 ± 0.016
18 | GGAGACGAUCUAUACAACCUACUACCUCA | 0.174 ± 0.013
19 | GGAGAGGAUACUAUACAACGUACUACCUCA | 0.0143 ± 0.003
20 | GGAGACCAUACUAUACAACCUACUACCUUCA | 0.2 ± 0.018

Row | Sequence | pre-steady-state target cleavage rate
21 | GGAGAGGACUACUAUACAACCUACUACCUCA | 0.186 ± 0.016
22 | GGAGACCAUACAUUACAACCUACUACCUCA | 0.0869 ± 0.014
23 | GGAGACCUAUCUAUCCAACCUACUACCUCA | 0.0742 ± 0.0096
24 | GGAGACCUAUGAUUACAACCUACUACCUCG [g2:g17:cont:t1G] | 0.00649 ± 0.0032
25 | GGAGACGAUACUAUACAUCCUACUAGCUCA | 0.173 ± 0.027
26 | GGAGACCUUAGAUUACAACCUACUACCUCA | 0.0208 ± 0.007
27 | GGAGACCUAACUAUACAACCUACUACUUCA | 0.084 ± 0.02
28 | GGAGUGGAUACUAUAGAACCUAGUACCUCA | 0.00269 ± 0.0022
29 | GGAGACGAUUCUAUACAACCUACUACGUCA | 0.0993 ± 0.0097
30 | GGAGACCUAUGAUAUGUUCCUACUACCAUCA | < 0.0001
31 | GGAGACCUAUGAUAUGUUCCUACUCCUCA | < 0.0001
32 | GGAGUGGAUAGUAUACAACCUACUACCUGA | 0.0603 ± 0.014
33 | GGAGACCUAUGUAUACAACCUACUGACCUCA | 0.0132 ± 0.0038
34 | GGAGACCAUACUAUACAACCUCUACCUCA | 0.00997 ± 0.0029
35 | GGAGAGCUUACUAUACAACCUACUACCUCA | 0.132 ± 0.0097
36 | GGAGACCUAUGAUAUGUUGCUACUAGGACA | < 0.0001
37 | GGAGACCUUACUAUACAACCAACUUCCUCA | 0.00396 ± 0.0024
38 | GGAGACGAUACUAUACAUCCUACUUCCUCA | 0.157 ± 0.028
39 | GGAGACGAUACUACUACAACCUACUACCUCA | 0.193 ± 0.015
40 | GGAGACCUAUCUGAUACAACCUACUACCUCA | 0.0421 ± 0.0081
